Screens (PubChem BioAssay)
Methyltransferases – Primary Screen for Target Class Profiling of Small Molecule Inhibitors of Methyltransferases. purified enzyme, MTase-Glo SAH luminescence; active compounds read low. calls only at 40 µM. 25,000 tested, 3.9% active; call rule not given here
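Each enzyme was reacted with SAM and its substrate, with compounds tested once at 40 uM; SAH formed was read by MTase-Glo luminescence.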
* = called active by the depositor; i = inactive; + = active, no number; ! = a repeat was not active. Only a selection was taken, and hits are over-represented in it overall. On the % scale 0 is the no-effect control and ±100 the full control effect.

SMILES	Methyltransferases
O=C(Cn1ccc2cc(S(=O)(=O)N3CCCCC3)ccc21)NCc1ccco1	i
CN1C(=O)c2cc(C(=O)NC3CCCCC3)nn2CC1(C)C(=O)NC1CCCCCC1 (stereo not drawn)	i
c1ccc(N2CCN(CCc3nn[nH]n3)CC2)cc1	i
OCc1ccccc1O[C@@H]1O[C@H](CO)[C@@H](O)[C@H](O)[C@H]1O	i
COc1cc(O)cc(/C=C/c2cccc(O)c2)c1	i
CCOC(=O)c1cc2n(n1)CC(C)(C(=O)NCc1ccccc1)N(CCc1ccc(OCC)cc1)C2=O (stereo not drawn)	i
CCN1C(=O)c2cc(C(=O)NCc3ccc(F)cc3)nn2CC1(C)C(=O)NC1CCCC1 (stereo not drawn)	i
C=C1C(=O)O[C@@H]2CC(C)=C([C@@H](C)CCCO)[C@@H](OC(=O)C(C)C)[C@H]12	+
CCc1cc2c(cc3n2CC(C)(C(=O)NC2CCC(C)CC2)N(c2cccc(C)c2C)C3=O)s1 (stereo not drawn)	i
Cn1nc(-c2ccc(C(F)(F)F)cc2)nc2c(=O)n(C)c(=O)nc1-2	+
O=S(=O)(NCc1ccc(F)cc1)c1ccccc1-c1nc(-c2ccc(F)cc2)no1	i
CCC(C)NC(=O)c1ccc2c(=O)n(Cc3ccccc3)c3nn(Cc4ccccc4C)c(=O)n3c2c1 (stereo not drawn)	i
CC(=O)Nc1c2n(c3ccc(F)cc13)CC(C)(C(=O)NCCC(C)C)N(C1CCCC1)C2=O (stereo not drawn)	i
CCc1ccc(NC(=O)CSc2nnc3n(Cc4ccccc4)c(=O)c4ccccc4n23)cc1	i
O=C(/C=C/c1ccccc1)OC[C@H]1O[C@@H](OC(=O)c2cc(O)c(O)c(O)c2)[C@H](O)[C@@H](O)[C@@H]1O	+
CC(C)n1c(=O)c2ccc(C(=O)NC3CCCC3)cc2n2c(=O)n(Cc3ccccc3)nc12	i
C/C=C(/C)C(=O)O[C@H]1C=C(CO)C(=O)[C@H](OC(=O)/C(C)=C/CO)[C@H]1C(C)C	+
COc1cc(COC2OC(CO)C(O)C(O)C2O)cc(OC)c1O (stereo not drawn)	i
CCN1C(=O)c2cc(C(=O)Nc3ccc(Cl)cc3C)nn2CC1(C)C(=O)NC1CCCC1 (stereo not drawn)	i
CCC(C(=O)NCc1ccccc1OC)n1ccc2cc(S(=O)(=O)N3CCCCC3)ccc21 (stereo not drawn)	i
CC(CN1C(=O)c2ccc(-c3ccccc3)n2CC1(C)C(=O)NC1CCCC1)c1ccccc1 (stereo not drawn)	i
CC(C)c1nc2c(NC(=O)Nc3cccc(Cl)c3)cccn2n1	i
CC(C)NC(=O)CSc1nnc2n(Cc3ccccc3)c(=O)c3ccccc3n12	i
CCOC(=O)c1ccc2c(c1)[C@@H]1C=CC[C@@H]1[C@H](c1cccc(Cl)c1)N2	i
CCOC(=O)C1CCN(C(=O)CN(C)S(=O)(=O)c2ccc3c(c2)CC(C)N3C(C)=O)CC1 (stereo not drawn)	i
SMILES	Methyltransferases
CC(C)Cn1c(=O)c2ccccc2n2c(CCC(=O)NCc3ccc4c(c3)OCO4)nnc12	i
CCOc1ccc(Nc2nc3c(S(=O)(=O)c4ccccc4)nnn3c3ccccc23)cc1	i
C/C=C/c1ccc(O[C@@H]2O[C@H](CO)[C@@H](O)[C@H](O)[C@H]2O)c(OC)c1	i
COc1ccc(CCN2C(=O)c3cc4occc4n3CC2(C)C(=O)NC2CCCCC2C)c(OC)c1 (stereo not drawn)	i
O=C(Cn1nc2n(Cc3ccccc3)c(=O)c3ccccc3n2c1=O)Nc1ccc(Cl)cc1	i
CC1=C(C(=O)OC2CCCCC2)C(c2ccc([N+](=O)[O-])cc2)C2=C(CC(C)(C)CC2=O)N1 (stereo not drawn)	+
Cc1ccc(C)c(N2CCN(CCCNC(=O)CCc3nnc4n(CC(C)C)c(=O)c5ccccc5n34)CC2)c1	i
COC(=O)c1cc2n(n1)CC(C)(C(=O)NC1CCC(C)CC1)N(Cc1ccc(C)cc1)C2=O (stereo not drawn)	i
CCN(CC)CCN1C(=O)c2ccc(-c3ccco3)n2CC1(C)C(=O)NC1CCC(C)CC1 (stereo not drawn)	i
CCOc1cc(OCC)c2c(-c3ccccc3)cc(=O)oc2c1	+
COC(=O)COc1cc2oc(=O)cc(-c3ccccc3)c2cc1Cl	i
CC(C)n1cnc2cc(CNC(=O)c3cccnc3)ccc21	i
COc1cccc(CNC(=O)c2ncn3c2C(=O)N(C2CC2)C(C)(C(=O)NCc2ccccc2Cl)C3)c1 (stereo not drawn)	i
COc1ccc2c(OCc3nnc4ccc(-c5ccccc5)nn34)ccnc2c1	i
Cc1ccc(NS(=O)(=O)c2ccc3[nH]c4c(c3c2)CCCC4)c(Cl)c1	i
COc1cc(OC)c(NS(=O)(=O)c2ccc3c(c2)n(C)c(=O)n3C)cc1Cl	i
C[C@]1(C2CCCC2)Cc2cc(OCC(=O)O)c(Cl)c(Cl)c2C1=O	+
CN1CCc2cc(Cl)c(O)cc2[C@@H](c2ccccc2)C1	i
CCOC(=O)[C@@H](N)Cc1ccc(-c2cc(O[C@H](c3ccc(Cl)cc3-n3ccc(C)n3)C(F)(F)F)nc(N)n2)cc1	+
Cc1ccc(C)c(N2CCN(C(=O)c3ccc4c(=O)nc5c(-c6ccc(F)cc6)n[nH]n5c4c3)CC2)c1	i
CC(C)(C)c1ccc(-c2nc3ccccc3[nH]2)cc1	+
CCCn1c(=O)c2ccc(C(=O)NC3CCCCC3)cc2n2c(SCC(=O)NC3CCCC3)nnc12	i
CC(C)OCCCn1c(=O)c2ccccc2n2c(=O)n(Cc3ccc(F)cc3Cl)nc12	i
Cc1cccc(CN2CC(=O)N(Cc3ccc(F)cc3)c3ccccc3S2(=O)=O)c1	i
CC(C)n1cc(-c2ccc(Oc3ccccc3)cc2)c2c(N)ncnc21	+
SMILES	Methyltransferases
CC(C)OCCCn1c(=O)c2ccccc2n2c(SCC(=O)Nc3ccc(Cl)cc3)nnc12	i
COc1ccc(CCNc2nc3c(-c4ccccc4)nnn3c3ccccc23)cc1OC	i
O=C(O)CSc1cc(NS(=O)(=O)c2ccc(Br)cc2)c2ccccc2c1O	+
Cc1cc(C)cc(N2C(=O)c3cc4ccccc4n3CC2(C)C(=O)NCCC(C)C)c1 (stereo not drawn)	i
CC1(O)CCC2C(C3C1CCC3(C)O)C2(C)C (stereo not drawn)	i
N[C@@H](Cc1c[nH]c2ccccc12)C(=O)O	i
CC(C)c1cc2n(n1)CC(C)(C(=O)NC1CCCCC1)N(Cc1cccc(Cl)c1)C2=O (stereo not drawn)	i
COc1ccc(NC(=O)c2nc3sccn3c2-c2ccncc2)cc1	i
